According to ChEMBL document CHEMBL3988442, “University of Dundee, Small-Polar-MMV Screening Library” (2021):

What was measured:
[1] = molecular target: T1, Aspartate--tRNA(Asp/Asn) ligase (Mycobacterium tuberculosis (strain ATCC 25618 / H37Rv)) (UniProt P9WFW3); assay: Assay for Asp RNA synthetase-1 from Mycobacterium tuberculosis; type: functional; design: scale not given: direction of the effect not stated beside the values; details: 30 µM; also: in the data most compounds retested in dose-response had high values
T1 sequence (whole entry): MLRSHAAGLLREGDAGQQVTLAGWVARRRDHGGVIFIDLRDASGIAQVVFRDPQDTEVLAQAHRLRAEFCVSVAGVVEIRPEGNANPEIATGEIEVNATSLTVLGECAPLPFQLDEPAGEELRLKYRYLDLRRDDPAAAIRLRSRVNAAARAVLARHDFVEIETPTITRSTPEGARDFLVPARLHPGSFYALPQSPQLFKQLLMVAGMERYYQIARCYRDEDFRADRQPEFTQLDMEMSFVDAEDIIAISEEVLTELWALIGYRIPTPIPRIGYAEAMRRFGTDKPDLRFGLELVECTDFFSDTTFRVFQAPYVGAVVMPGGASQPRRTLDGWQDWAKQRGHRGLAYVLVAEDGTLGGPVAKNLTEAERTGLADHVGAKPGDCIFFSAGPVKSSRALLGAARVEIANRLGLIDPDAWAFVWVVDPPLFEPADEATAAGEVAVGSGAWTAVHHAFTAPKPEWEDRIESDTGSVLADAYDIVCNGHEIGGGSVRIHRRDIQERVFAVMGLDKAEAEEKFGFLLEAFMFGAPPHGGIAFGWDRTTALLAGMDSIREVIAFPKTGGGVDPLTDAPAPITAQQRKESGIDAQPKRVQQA

[2] = molecular target: Shiga toxin 2 (Escherichia coli O157:H7) (UniProt P09385+P09386); assay: E. coli 0.157:H7 Shiga Toxin SOP - stx2 screening assay; type: functional; design: scale not given: direction of the effect not stated beside the values; details: 30 µM

Row | Compound | Percent Effect [1] [%] | Percent Effect [2] [%]
1 | O=S(=O)(c1ccccc1Cl)N1CCc2nc(C3CCNCC3)ncc2C1 | -6.28 | -9.83
2 | Cc1cc(C)n(C2CCCN(C(=O)CCCNc3ncccn3)C2)n1 (configuration not stated) | -5.54 | -43.3
3 | O=C(CCc1ccc(O)cc1)N1CCC(Cc2ccc(CO)cc2)C1 (configuration not stated) | -0.39 | -14.8
4 | CCc1cnc(CN2CCCC2c2noc(C3CC3)n2)o1 (configuration not stated) | 2.19 | 19.7
5 | Cc1noc([C@H]2C[C@@H]3CCN(C(=O)C4CCOCC4)C[C@H]3O2)n1 | 1.08 | -0.561
6 | Cc1nc([C@@H]2C[C@@H]3CCN(C(=O)c4ccnnc4)C[C@H]3O2)sc1C | 4.24 | -9.81
7 | c1ccc(-c2cnc(CNCC3CCCN3c3cccnn3)o2)cc1 (configuration not stated) | 1.15 | 11.4
8 | c1cnnc(N2CCCC2CNc2ncnc3c2CCC3)c1 (configuration not stated) | -0.597 | 2.94
9 | CC(C(=O)N1CCN(c2cnccn2)CC1)n1cncn1 (configuration not stated) | 2.72 | 2.13
10 | CC(C)NC(=O)N1CCC2(CC(=O)N(c3cccc(C#N)c3)C2)C1 (configuration not stated) | 5.75 | 8.35
11 | COc1cccc(CN2CCCCCC2c2cccs2)c1O (configuration not stated) | 0.335 | -75.8
12 | CC(C)S(=O)(=O)NCC1CCCN(C(=O)c2ccc3c(c2)CCC3)C1 (configuration not stated) | 6.5 | 1.33
13 | O=C(NCC1CCOC1)Nc1ccc(OCC(F)(F)F)nc1 (configuration not stated) | -1.61 | -28.7
14 | CNC(=O)CN1CCCC12CCN(C(=O)c1ccc(F)cc1)CC2 | -5.42 | -14.4
15 | CCS(=O)(=O)N1CCC[C@]2(C(=O)N(C)C)CN(c3ncccn3)C[C@@H]2C1 | 2.53 | -34.5
16 | CC(C)(C)c1n[nH]c(C2CN(C(=O)c3csnn3)CCO2)n1 (configuration not stated) | -2.01 | 5.88
